Several values for one entry are separate records, joined by “and”; a condition that tells them apart may be missing. Equal entries are not always repeated. Compounds without any hit were thinned out: in the full panel of roughly 83,000, 20% have a hit.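 A percent growth of 40 corresponds to 60% growth inhibition; 0 means no net growth; -100 means all cells died. Active threshold: below 10.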 Values without a mark were called inactive. Activity calls are given as the source filed them.

This is an account of results in PubChem BioAssay (NCI).

Among the test systems are HCT-15 colon; HT29 colon; SNB-75 CNS; SNB-19 CNS; U251 CNS; PC-3 prostate; SK-MEL-5 melanoma; UACC-62 melanoma; LOX IMVI melanoma; SK-MEL-28 melanoma.
Common to all, as to assay: NCI-60 one-dose screen, 48 h (100 = growth as untreated, 0 = no growth, -100 = all killed)
Common to all, as to details: 10 µM unless noted

For `Nc1[nH][nH]c(=O)c1N=Nc1ccccc1`, the growth in the assay with HCT-15 colon was 96.3% and 106%; with HT29 colon it was 107% and 88.8%; in the assay with SNB-75 CNS, 79.3% and 111%; with SNB-19 CNS, 99.5% and 112%; in the assay with U251 CNS, 109% and 105%; in the assay with PC-3 prostate, 99% and 101%. The growth with SK-MEL-5 melanoma is 104% and 99.5%; in the assay with UACC-62 melanoma it was 96.3% and 109%; with LOX IMVI melanoma it was 105% and 100%; with SK-MEL-28 melanoma it was 111% and 118%.
For the compound `CCOC(=N)c1ccc(C(=N)OCC)cc1`, the growth was 96.4% in the assay on HCT-15 colon; 101% with HT29 colon; 103% in the assay on SNB-75 CNS; 91.4% in the assay on SNB-19 CNS; 102% with U251 CNS; 103% with PC-3 prostate. For the same compound, the growth with SK-MEL-5 melanoma was 95.7%; in the assay with UACC-62 melanoma it was 96.8%; with LOX IMVI melanoma, 98.1%; in the assay with SK-MEL-28 melanoma, 101%.
In the case of `CC1OS(=O)OC1C` (stereo not given), the growth was 94% and 98.6% with HCT-15 colon; 88.7% and 104% with HT29 colon; 92.6% and 94.7% in the assay with SNB-75 CNS; 101% in the assay with SNB-19 CNS; 100% and 101% in the assay on U251 CNS; 100% and 97.5% in the assay with PC-3 prostate. The growth with SK-MEL-5 melanoma is 99.9% and 98%; with UACC-62 melanoma it was 95.5% and 89.8%; in the assay with LOX IMVI melanoma, 94.1% and 91.6%; in the assay on SK-MEL-28 melanoma, 109% and 103%.
Regarding `N=C(N=C(N)N)N1CCOCC1`, the growth in the assay on HCT-15 colon is 101% and 94.5%; in the assay on HT29 colon, 104% and 111%; with SNB-75 CNS, 90.5% and 89.8%; in the assay on SNB-19 CNS, 110% and 99.1%; in the assay on U251 CNS, 101% and 103%; with PC-3 prostate, 93.7% and 94.5%. The growth is 96.1% and 98% with SK-MEL-5 melanoma; 105% and 100% with UACC-62 melanoma; 102% and 93.2% with LOX IMVI melanoma; 99.5% and 103% in the assay on SK-MEL-28 melanoma.
Turning to `O=[N+]([O-])c1ccc(N2CCN=N2)cc1`, the growth in the assay on HCT-15 colon was 80%; with HT29 colon it was 88.4%; with SNB-75 CNS it was 89.2%; in the assay with SNB-19 CNS, 94.7%; in the assay with U251 CNS it was 88.1%; in the assay on PC-3 prostate it was 73.8%. In addition, the growth with SK-MEL-5 melanoma is 93.3%; in the assay with UACC-62 melanoma, 68.7%; with LOX IMVI melanoma, 73.3%; in the assay on SK-MEL-28 melanoma, 93.7%.
For the compound `COc1ccc(CCO)cc1`, the growth in the assay on HCT-15 colon was 102%; in the assay with HT29 colon, 94.3%; in the assay with SNB-75 CNS, 101%; in the assay with SNB-19 CNS, 100%; with U251 CNS, 95.5%; with PC-3 prostate, 91.9%. The growth with SK-MEL-5 melanoma was 100%; in the assay with UACC-62 melanoma, 98.5%; in the assay with LOX IMVI melanoma, 99.5%; with SK-MEL-28 melanoma, 111%.
For the compound `CCOC(=O)c1ccncc1`, the growth in the assay with HCT-15 colon was 108%; in the assay with HT29 colon, 104%; in the assay with SNB-75 CNS, 108%; in the assay with SNB-19 CNS it was 111%; in the assay on U251 CNS, 104%; with PC-3 prostate, 97.5%. Further, the growth in the assay on SK-MEL-5 melanoma was 95.8%; with UACC-62 melanoma, 101%; in the assay on LOX IMVI melanoma, 99%; in the assay with SK-MEL-28 melanoma, 110%.
For the compound `CCOP(C)(=O)/C(Cc1ccc(OC)c(OC)c1)=N\O` (stereo not given), the growth in the assay with HCT-15 colon was 104%; in the assay with HT29 colon it was 106%; with SNB-75 CNS, 88.7%; in the assay with SNB-19 CNS it was 105%; in the assay with U251 CNS, 107%; in the assay with PC-3 prostate, 106%. The growth in the assay on SK-MEL-5 melanoma is 96.1%; in the assay with UACC-62 melanoma, 96%; with LOX IMVI melanoma, 96.5%; with SK-MEL-28 melanoma, 111%.
As for `Nc1ccccc1SC1CC(=O)N(c2ccc(I)cc2)C1=O` (stereo not given), the growth in the assay on HCT-15 colon was 88.5%; with HT29 colon it was 93.3%; in the assay on SNB-75 CNS, 79.8%; in the assay with SNB-19 CNS, 96%; in the assay on U251 CNS, 88.4%; in the assay on PC-3 prostate it was 94.2%. The growth with SK-MEL-5 melanoma was 87.9%; in the assay on UACC-62 melanoma, 82.7%; with LOX IMVI melanoma it was 76.4%; in the assay on SK-MEL-28 melanoma it was 90.8%.
For `CCNC1=CC(=O)c2ncccc2C1=O`, the growth in the assay on HCT-15 colon is 10.8%; with HT29 colon it was 8.49% (active); with SNB-75 CNS, -91% (active); in the assay on SNB-19 CNS, 19.6%; with U251 CNS it was 30.7%; in the assay with PC-3 prostate, 44.7%. Moreover, the growth in the assay on SK-MEL-5 melanoma was -98.3% (active); in the assay with UACC-62 melanoma it was -95.3% (active); in the assay on LOX IMVI melanoma it was -35.3% (active); in the assay with SK-MEL-28 melanoma it was -37% (active).
For the compound `CNc1ccc(O)cc1`, the growth in the assay on HCT-15 colon was 103% and 102%; with HT29 colon, 114% and 113%; with SNB-75 CNS it was 84.1% and 66.5%; in the assay with SNB-19 CNS, 102% and 98.3%; in the assay with U251 CNS, 101% and 99.3%; in the assay on PC-3 prostate it was 102% and 100%. In addition, the growth was 98.2% and 112% in the assay on SK-MEL-5 melanoma; 108% and 89.3% with UACC-62 melanoma; 101% and 93.9% with LOX IMVI melanoma; 114% and 137% with SK-MEL-28 melanoma.
As for `CN(C)C(=N)N=C(N)N`, the growth with HCT-15 colon is 83.1% and 121%; in the assay on HT29 colon, 98.6% and 113%; in the assay on SNB-75 CNS, 101% and 114%; in the assay on SNB-19 CNS, 106% and 108%; in the assay on U251 CNS, 81.1% and 118%; in the assay with PC-3 prostate it was 104%. Moreover, the growth in the assay on SK-MEL-5 melanoma was 103% and 131%; in the assay on UACC-62 melanoma it was 99.7% and 120%; in the assay on LOX IMVI melanoma it was 87% and 110%; in the assay on SK-MEL-28 melanoma, 116% and 106%.
